The results in this text go back to PubChem BioAssay (NCI).

Each structure is given as a SMILES string. The panel holds about 83,000 compounds, 20% with a hit somewhere; the sample as a whole holds those more often.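 48-hour exposure, single concentration, 96-well plates; percent growth endpoint where 0 means no net growth. Active: below 10.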 The source made the active and inactive calls.

For this assay, the system named is IGROV1 ovarian. Briefly: NCI-60 one-dose screen, 48 h (100 = growth as untreated, 0 = no growth, -100 = all killed). To be noted: 10 µM unless noted.
As for `O=C(CCl)Oc1ccc([N+](=O)[O-])cc1`, the growth is 106% (inactive).

In the case of `Clc1cccc(Cl)c1CSc1nc2ccccc2n2cccc12`, the growth is 76.4% (inactive). `Cc1cccnc1NC1OC(=O)c2ccccc21` (stereo not drawn): the growth was 101% (inactive). For `COc1cc(OC)c(NC(=O)C(Sc2nc(C)cc(C)c2C#N)c2ccccc2)cc1Cl` (stereo not drawn), the growth is 93.4% (inactive). In the case of `COc1ccc(/C=N/NC(=O)COCC(=O)N/N=C/c2ccc(OC)cc2)cc1` it was 110% (inactive); in that of `Nc1ccccc1SC1CC(=O)N(c2ccc(Cl)c(Cl)c2)C1=O` (stereo not drawn), 105% (inactive). Turning to `CC(C)c1ccccc1NC(=O)N1CCC(C(C)C)CC1`, the growth is 106% (inactive). In the case of `FC(F)(F)c1cc(NC2=NCCN=C(Nc3cc(C(F)(F)F)cc(C(F)(F)F)c3)SS2)cc(C(F)(F)F)c1` it was 49.7% (inactive); in that of `CC(CCC#N)(CCC#N)C(=O)c1ccccc1`, 125% (inactive).

Turning to `CCCCCCCCNC(=O)C(C)C`, the growth was 107% (inactive).

Regarding `CCCCCCCCCCCCCCCCCC(=O)NCCNC(=O)CCCCCCCCCCCCCCCCC`, the growth is 66.3% (inactive). `C=CCC(OC(C)=O)c1ccc(C(C)C)cc1` (stereo not drawn): the growth was 123% (inactive).

As to `CC(=O)c1cc(O)ccc1O`, the growth was 117% (inactive). In the case of `CCCNS(=O)(=O)c1ccc(Cl)cc1` it was 105% (inactive); in that of `S=c1nc(-c2ccccn2)c(-c2ccccn2)n[nH]1`, 103% (inactive); in that of `CCOc1ccc(C(=O)NCC(C)C)cc1`, 110% (inactive). Regarding `O=C(O)c1cccc(-n2ncc(Cl)c(Cl)c2=O)c1`, the growth is 130% (inactive). As to `Cn1/c(=N\N=C\c2ccccc2OCCO)sc2ccccc21`, the growth is 70.2% (inactive).
